Measurements taken from PubChem BioAssay (NCATS).
Records with an inconclusive call do not appear. Calls of active or inactive are those of the source. The call rests on the fitted dose curve; in most records, active means well fitted inhibition curve with a large enough effect; inconclusive means small, poorly fitted or top-dose-only effect; inactive means flat fitted curve, though single readings scatter.

Experiments:
Assay in all cases: qHTS profiling for inhibitors of Plasmodium falciparum proliferation (AID 504749); further: nearly all actives have a fitted effect of over 60% in size
Details in all cases: P. falciparum in erythrocytes, SYBR Green DNA, 72 h; series mostly up to 28.7 µM
CP286 = test system: CP286
Outline: (§1)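 Quantitative HTS: compounds pinned into medium, infected erythrocytes added (0.3% parasitemia, 2.5% hematocrit), 72 h culture at 37 C under 5% CO2. Saponin/Triton lysis with SYBR Green I, overnight RT, then fluorescence read.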

CP291 = test system: CP291
Outline: as §1

CP297 = test system: CP297
Outline: as §1

CP305 = test system: CP305
Outline: as §1

CP315 = test system: CP315
Outline: as §1

CP325 = test system: CP325
Outline: as §1

CP329 = test system: CP329
Outline: as §1

CP335 = test system: CP335
Outline: as §1

DFO2036 = test system: DFO2036
Outline: as §1

DIV14 = test system: DIV14
Outline: as §1

DIV17 = test system: DIV17
Outline: as §1

DIV30 = test system: DIV30
Outline: as §1

Dd2 = test system: Dd2
Outline: as §1

ECU = test system: ECU
Outline: as §1

FAB9 = test system: FAB9
Outline: as §1

GB4 = test system: GB4
Outline: as §1

HB3 = test system: HB3
Outline: as §1

ICS = test system: ICS
Outline: as §1

JCK = test system: JCK
Outline: as §1

N140 = test system: N140
Outline: as §1

Measured: Potency
Potency means the concentration at half of the fitted maximal effect.

CCCCCCCCOc1ccc(C(=O)c2ccccc2)c(O)c1
inactive: all assays above

Cc1cccc(C)c1NC(=O)c1ccccc1C(=O)O
inactive: all assays above

CC(=O)NC(=O)c1ccccc1O
inactive: all assays above

FC1(F)C(F)(F)C(F)(F)C2(F)C(F)(F)C(F)(F)C(F)(F)C(F)(F)C2(F)C1(F)F (centres undefined)
inactive: all assays above

O=C(O)c1ccc(S(=O)(=O)N(Cl)Cl)cc1
inactive: all assays above

CC(=O)Nc1ccc(OC(=O)c2ccccc2OC(C)=O)cc1
inactive: all assays above

CCCCCCCCCCCCCCCC(=O)O
inactive: all assays above

CCOc1cc(OCC)c(C(=O)CCC(=O)O)cc1OCC
inactive: all assays above

CC(=O)Nc1ccc(CC(=O)O)cc1
inactive: all assays above

O=S(=O)(O)c1ccc(O)cc1
inactive: all assays above

CCCCCCCCCCCCCC[N+](C)(C)Cc1ccccc1
active: CP286 3.16 µM | CP291 4.78 µM | CP297 5.36 µM | CP305 5.36 µM | CP315 10.7 µM | CP325 5.36 µM | CP329 4.78 µM | CP335 4.78 µM | DFO2036 7.94 µM | DIV14 4.78 µM | DIV17 4.78 µM | DIV30 6.75 µM | Dd2 10 µM | ECU 7.08 µM | FAB9 5.62 µM | GB4 4.26 µM | HB3 8.91 µM | ICS 2.51 µM | JCK 11.2 µM | N140 8.91 µM

Nc1ccc(C(=O)NCC(=O)O)cc1
inactive: all assays above

O=C(NCCc1c[nH]c2ccccc12)c1cccnc1
inactive: all assays above

CCCCCCCCCCCCCCCCO
inactive: all assays above

CCOC(=O)C(C#N)=C(c1ccccc1)c1ccccc1
inactive: all assays above

NC(=O)c1ccccc1O
inactive: all assays above

Cl/C(=C\n1cncn1)c1ccc(Cl)cc1Cl
not listed: ICS
inactive: all other assays above

CCCCCCCCCCCCSCCOCCO
inactive: all assays above

NC(=O)n1c(O)c(C(=O)c2cccs2)c2cc(Cl)ccc21
inactive: all assays above

NC(=S)N/N=C/c1cccnc1
inactive: all assays above

COc1cc(C)nc(-n2nc(C)cc2OC)n1
inactive: all assays above

Cc1c(-c2ccccc2)oc2c(C(=O)OCCN3CCCCC3)cccc2c1=O
inactive: all assays above

c1ccc(-c2nc[nH]c2-c2ccccc2)cc1
inactive: all assays above

O=C(O)C(Cc1cc(I)c(O)c(I)c1)c1ccccc1 (centres undefined)
inactive: all assays above

COc1ccc(CN(CCN(C)C)c2ncccn2)cc1
active: GB4 9.53 µM
inactive: all other assays above

C[C@@H](O)[C@H]1C(=O)N2C(C(=O)O)=C(S[C@@H]3CN[C@H](CNS(N)(=O)=O)C3)[C@H](C)[C@H]12
inactive: all assays above

O=C(O)P(=O)(O)O
inactive: all assays above

CC(=O)Nc1ccc(OCC(O)CNC(C)C)cc1 (centres undefined)
inactive: all assays above
